# Assay results published in PMC7862700, “An all-to-all approach to the identification of sequence-specific readers for epigenetic DNA modifications on cytosine”.
# Experiments:
# Test in all cases: DAPPL (digital affinity profiling via proximity ligation, sequencing); 10 mM Tris-HCl pH 7.5, 50 mM NaCl, 1 mM DTT, 4% glycerol, room temperature, 30 min; GST-TFs on glutathione beads, 16-mer random dsDNA library, 0.1% formaldehyde crosslink after washing; high values mean tight binding
# Settings in all cases: protein: recombinant; tags: N-terminal GST; dsDNA, one strand shown
# FLI1 = target: T1, FLI1 (Homo sapiens, UniProt Q01543 1-452)
# T1 sequence: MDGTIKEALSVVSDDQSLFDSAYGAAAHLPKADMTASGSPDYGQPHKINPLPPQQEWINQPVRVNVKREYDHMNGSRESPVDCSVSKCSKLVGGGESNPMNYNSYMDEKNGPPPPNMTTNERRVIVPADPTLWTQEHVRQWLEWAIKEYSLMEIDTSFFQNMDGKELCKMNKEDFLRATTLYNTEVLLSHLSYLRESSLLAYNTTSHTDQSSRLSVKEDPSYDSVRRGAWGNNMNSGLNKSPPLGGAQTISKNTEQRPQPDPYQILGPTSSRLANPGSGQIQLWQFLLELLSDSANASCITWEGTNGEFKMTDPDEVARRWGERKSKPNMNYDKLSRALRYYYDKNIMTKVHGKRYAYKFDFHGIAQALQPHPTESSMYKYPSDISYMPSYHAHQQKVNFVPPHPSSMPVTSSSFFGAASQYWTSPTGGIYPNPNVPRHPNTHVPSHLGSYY
# Summary of the method: (§1)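 After expression in yeast as GST fusions, human transcription factors were bound to glutathione beads, DNA-barcoded and mixed with a tag-only sample. The pools were incubated with 200 nmole of a 16-mer random double-stranded DNA library in Tris/NaCl/DTT/glycerol buffer (30 min, room temperature), washed and crosslinked with 0.1% formaldehyde. Proximity ligation with BsaI/T4 ligase ran for 1 h at 37 °C, before PCR amplification and sequencing on an Illumina NextSeq500. Binding signal is a hexamer's read frequency for a factor divided by its frequency for the tag-only sample.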
# ELK1 = target: T2, ELK1 (Homo sapiens, UniProt P19419 1-428)
# T2 sequence: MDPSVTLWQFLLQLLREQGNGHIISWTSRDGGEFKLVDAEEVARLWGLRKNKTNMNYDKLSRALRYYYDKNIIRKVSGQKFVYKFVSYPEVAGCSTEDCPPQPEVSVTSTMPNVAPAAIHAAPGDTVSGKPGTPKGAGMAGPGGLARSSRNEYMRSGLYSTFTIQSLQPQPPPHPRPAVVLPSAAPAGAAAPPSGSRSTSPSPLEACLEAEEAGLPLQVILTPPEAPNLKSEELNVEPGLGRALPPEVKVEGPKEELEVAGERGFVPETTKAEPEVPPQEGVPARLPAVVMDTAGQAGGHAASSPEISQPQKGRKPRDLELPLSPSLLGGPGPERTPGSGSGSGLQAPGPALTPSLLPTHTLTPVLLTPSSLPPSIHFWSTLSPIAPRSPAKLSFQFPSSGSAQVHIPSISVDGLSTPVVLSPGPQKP
# Summary of the method: as §1
# GABPA = target: T3, GABPA (Homo sapiens, UniProt Q06546 1-454)
# T3 sequence: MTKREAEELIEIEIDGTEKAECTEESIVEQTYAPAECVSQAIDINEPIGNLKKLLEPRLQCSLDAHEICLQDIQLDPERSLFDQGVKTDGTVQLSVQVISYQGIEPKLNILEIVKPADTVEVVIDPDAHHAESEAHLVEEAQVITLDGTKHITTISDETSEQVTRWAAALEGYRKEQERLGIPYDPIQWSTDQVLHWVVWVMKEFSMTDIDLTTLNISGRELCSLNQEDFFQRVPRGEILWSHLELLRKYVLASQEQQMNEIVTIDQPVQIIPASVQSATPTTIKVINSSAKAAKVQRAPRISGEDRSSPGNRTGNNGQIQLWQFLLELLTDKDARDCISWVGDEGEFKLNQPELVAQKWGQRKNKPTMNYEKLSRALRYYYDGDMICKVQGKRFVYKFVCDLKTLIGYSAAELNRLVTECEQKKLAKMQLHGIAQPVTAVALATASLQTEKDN
# Summary of the method: as §1
# ERG = target: T4, ERG (Homo sapiens, UniProt P11308 1-479)
# T4 sequence: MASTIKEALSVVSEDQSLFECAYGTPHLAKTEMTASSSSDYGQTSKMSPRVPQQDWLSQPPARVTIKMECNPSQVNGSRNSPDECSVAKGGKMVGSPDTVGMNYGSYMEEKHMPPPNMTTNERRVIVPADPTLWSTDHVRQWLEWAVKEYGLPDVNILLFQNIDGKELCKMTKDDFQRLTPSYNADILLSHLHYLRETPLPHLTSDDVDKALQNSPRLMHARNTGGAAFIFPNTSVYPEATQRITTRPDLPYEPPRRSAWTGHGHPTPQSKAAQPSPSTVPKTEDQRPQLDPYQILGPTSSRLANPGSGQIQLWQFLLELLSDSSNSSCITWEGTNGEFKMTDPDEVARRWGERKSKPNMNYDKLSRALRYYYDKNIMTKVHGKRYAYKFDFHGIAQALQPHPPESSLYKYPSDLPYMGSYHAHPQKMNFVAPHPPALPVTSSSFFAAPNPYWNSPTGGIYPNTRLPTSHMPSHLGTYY
# Summary of the method: as §1
# ELF1 = ELF1 (Homo sapiens, UniProt P32519 1-619)
# Summary of the method: as §1
# EHF = target: T5, EHF (Homo sapiens, UniProt Q9NZC4 1-300)
# T5 sequence: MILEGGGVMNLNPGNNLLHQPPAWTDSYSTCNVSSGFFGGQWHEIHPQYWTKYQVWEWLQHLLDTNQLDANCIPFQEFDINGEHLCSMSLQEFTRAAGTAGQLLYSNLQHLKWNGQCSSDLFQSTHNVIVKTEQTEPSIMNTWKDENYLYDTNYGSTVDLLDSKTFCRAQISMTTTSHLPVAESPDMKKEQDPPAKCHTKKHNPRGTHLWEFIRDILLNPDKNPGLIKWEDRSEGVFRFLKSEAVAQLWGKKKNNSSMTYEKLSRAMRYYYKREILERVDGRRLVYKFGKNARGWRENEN
# Summary of the method: as §1
# SPI1 = SPI1 (Homo sapiens, UniProt P17947 1-270)
# Summary of the method: as §1
# SPIB = SPIB (Homo sapiens, UniProt Q01892 1-262)
# Summary of the method: as §1
# ELK3 = target: T6, ELK3 (Homo sapiens, UniProt P41970 1-407)
# T6 sequence: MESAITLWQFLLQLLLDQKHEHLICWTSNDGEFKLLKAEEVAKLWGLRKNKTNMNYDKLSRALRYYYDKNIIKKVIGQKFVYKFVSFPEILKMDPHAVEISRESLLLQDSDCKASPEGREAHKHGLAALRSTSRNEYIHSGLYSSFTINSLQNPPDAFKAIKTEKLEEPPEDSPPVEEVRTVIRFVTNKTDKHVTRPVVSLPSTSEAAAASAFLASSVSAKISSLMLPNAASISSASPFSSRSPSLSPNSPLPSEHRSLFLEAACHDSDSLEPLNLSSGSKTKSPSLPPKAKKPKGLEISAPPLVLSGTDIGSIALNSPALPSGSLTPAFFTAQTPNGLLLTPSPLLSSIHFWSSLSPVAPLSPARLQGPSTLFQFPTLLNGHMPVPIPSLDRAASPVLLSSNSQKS
# Summary of the method: as §1
# FEV = target: T7, FEV (Homo sapiens, UniProt Q99581 1-238)
# T7 sequence: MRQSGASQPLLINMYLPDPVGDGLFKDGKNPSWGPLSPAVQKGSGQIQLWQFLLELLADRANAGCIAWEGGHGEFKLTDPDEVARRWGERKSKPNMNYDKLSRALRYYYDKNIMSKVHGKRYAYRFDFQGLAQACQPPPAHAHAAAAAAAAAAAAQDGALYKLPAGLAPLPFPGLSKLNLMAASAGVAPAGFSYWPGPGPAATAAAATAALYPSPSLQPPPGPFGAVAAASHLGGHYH
# Summary of the method: as §1
# ETV5 = ETV5 (Homo sapiens, UniProt P41161 1-510)
# Summary of the method: as §1
# SPIC = target: T8, SPIC (Homo sapiens, UniProt Q8N5J4 1-248)
# T8 sequence: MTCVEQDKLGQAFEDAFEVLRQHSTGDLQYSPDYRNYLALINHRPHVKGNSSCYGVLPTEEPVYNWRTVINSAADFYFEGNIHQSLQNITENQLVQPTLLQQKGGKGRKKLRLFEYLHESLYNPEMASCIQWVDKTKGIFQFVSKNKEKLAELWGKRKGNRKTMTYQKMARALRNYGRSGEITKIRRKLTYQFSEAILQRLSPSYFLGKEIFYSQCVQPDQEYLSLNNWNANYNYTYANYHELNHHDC
# Summary of the method: as §1
# ELF4 = ELF4 (Homo sapiens, UniProt Q99607 1-663)
# Summary of the method: as §1
# ELK4 = target: T9, ELK4 (Homo sapiens, UniProt P28324-2 1-405)
# T9 sequence: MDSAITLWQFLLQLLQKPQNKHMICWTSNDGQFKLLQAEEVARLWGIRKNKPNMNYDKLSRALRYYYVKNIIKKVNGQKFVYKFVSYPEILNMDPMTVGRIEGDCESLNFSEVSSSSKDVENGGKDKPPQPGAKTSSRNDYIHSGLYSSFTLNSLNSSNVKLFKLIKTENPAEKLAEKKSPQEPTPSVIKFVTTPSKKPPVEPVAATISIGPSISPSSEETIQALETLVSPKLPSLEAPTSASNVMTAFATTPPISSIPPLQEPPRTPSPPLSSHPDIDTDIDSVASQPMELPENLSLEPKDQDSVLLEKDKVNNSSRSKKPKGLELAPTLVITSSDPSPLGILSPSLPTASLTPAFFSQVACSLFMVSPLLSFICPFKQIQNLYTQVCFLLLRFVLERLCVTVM
# Summary of the method: as §1
# ETV2 = target: T10, ETV2 (Homo sapiens, UniProt O00321 1-342)
# T10 sequence: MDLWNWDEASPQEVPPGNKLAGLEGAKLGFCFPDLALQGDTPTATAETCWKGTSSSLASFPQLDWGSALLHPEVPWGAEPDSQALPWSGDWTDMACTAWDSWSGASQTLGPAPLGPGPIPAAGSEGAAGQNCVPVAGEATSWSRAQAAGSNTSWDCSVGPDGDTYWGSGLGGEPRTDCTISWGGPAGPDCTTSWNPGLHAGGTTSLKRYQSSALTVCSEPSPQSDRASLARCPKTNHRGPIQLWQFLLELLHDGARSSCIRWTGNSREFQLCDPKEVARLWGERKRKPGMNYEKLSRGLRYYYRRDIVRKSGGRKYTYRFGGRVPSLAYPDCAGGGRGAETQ
# Summary of the method: as §1
# ELF3 = target: T11, ELF3 (Homo sapiens, UniProt P78545 1-371)
# T11 sequence: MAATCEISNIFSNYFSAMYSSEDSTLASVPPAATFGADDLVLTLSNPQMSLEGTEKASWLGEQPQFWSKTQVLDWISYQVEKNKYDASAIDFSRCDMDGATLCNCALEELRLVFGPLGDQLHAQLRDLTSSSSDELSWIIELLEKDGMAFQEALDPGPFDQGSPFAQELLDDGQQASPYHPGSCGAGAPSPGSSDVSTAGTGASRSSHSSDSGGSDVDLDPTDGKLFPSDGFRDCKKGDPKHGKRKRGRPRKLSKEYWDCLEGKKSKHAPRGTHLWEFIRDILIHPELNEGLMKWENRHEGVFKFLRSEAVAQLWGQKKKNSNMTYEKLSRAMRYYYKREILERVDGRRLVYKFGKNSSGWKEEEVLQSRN
# Summary of the method: as §1
# ETV1 = ETV1 (Homo sapiens, UniProt P50549 1-477)
# Summary of the method: as §1
# Sequence of ETV5 (P41161 whole entry): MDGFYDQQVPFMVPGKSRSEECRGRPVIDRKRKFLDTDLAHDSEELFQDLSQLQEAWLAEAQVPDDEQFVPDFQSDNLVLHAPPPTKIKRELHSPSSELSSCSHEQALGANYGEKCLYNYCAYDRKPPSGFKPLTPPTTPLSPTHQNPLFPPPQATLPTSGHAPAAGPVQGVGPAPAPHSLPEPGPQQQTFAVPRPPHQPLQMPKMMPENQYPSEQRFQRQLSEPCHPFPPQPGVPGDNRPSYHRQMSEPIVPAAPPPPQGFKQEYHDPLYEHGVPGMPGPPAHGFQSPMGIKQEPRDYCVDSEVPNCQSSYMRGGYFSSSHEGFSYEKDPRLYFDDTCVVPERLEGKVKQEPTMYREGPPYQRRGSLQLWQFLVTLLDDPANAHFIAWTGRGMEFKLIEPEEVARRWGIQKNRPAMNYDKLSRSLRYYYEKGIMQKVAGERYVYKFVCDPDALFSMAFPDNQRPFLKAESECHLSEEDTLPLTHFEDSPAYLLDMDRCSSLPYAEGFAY
# Sequence of ELF1 (P32519 whole entry): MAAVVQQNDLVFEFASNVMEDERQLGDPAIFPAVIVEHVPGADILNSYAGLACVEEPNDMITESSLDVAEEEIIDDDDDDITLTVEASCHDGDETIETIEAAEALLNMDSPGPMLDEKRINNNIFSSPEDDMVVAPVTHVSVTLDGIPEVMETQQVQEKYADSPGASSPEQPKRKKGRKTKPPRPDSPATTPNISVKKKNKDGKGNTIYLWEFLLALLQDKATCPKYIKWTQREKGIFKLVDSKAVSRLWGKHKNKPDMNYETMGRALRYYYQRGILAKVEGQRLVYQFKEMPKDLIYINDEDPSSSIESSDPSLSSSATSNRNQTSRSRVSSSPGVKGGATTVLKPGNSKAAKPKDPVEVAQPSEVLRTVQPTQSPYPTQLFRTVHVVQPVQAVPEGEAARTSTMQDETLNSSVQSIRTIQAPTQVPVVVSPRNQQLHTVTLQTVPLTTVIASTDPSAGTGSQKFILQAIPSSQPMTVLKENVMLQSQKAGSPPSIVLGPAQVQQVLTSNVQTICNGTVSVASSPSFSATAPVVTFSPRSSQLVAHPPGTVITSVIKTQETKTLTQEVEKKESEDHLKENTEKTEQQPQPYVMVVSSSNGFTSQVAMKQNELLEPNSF
# Sequence of ETV1 (P50549 whole entry): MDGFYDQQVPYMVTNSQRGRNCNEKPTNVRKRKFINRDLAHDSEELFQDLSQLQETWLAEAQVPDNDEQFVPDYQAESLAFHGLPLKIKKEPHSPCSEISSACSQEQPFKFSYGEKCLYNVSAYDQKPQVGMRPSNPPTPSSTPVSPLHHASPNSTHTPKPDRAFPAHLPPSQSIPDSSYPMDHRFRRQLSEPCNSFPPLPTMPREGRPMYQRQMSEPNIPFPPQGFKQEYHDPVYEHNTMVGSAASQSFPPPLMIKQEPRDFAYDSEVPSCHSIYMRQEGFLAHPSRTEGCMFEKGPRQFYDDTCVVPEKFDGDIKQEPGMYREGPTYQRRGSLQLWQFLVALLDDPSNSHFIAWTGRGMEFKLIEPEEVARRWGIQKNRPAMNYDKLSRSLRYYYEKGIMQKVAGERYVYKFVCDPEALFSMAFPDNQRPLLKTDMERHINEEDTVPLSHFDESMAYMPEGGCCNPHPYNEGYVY
# Sequence of ELF4 (Q99607 whole entry): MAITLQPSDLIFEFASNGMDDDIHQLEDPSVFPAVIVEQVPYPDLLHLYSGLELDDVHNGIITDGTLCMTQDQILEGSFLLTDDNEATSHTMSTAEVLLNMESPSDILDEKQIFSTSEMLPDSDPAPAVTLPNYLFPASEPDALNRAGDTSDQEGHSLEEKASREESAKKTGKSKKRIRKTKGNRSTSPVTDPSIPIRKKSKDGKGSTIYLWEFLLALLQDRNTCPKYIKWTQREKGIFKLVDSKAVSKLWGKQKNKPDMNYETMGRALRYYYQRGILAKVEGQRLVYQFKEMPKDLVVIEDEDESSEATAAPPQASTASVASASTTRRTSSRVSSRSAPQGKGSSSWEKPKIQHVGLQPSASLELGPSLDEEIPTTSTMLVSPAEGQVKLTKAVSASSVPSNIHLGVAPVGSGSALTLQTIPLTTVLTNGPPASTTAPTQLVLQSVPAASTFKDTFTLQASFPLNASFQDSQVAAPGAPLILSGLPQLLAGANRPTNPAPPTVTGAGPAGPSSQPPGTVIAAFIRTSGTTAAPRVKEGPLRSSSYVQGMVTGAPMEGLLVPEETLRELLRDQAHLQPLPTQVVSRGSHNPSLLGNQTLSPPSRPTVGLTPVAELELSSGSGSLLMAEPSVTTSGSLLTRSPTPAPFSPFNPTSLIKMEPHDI
# Sequence of SPIB (Q01892 whole entry): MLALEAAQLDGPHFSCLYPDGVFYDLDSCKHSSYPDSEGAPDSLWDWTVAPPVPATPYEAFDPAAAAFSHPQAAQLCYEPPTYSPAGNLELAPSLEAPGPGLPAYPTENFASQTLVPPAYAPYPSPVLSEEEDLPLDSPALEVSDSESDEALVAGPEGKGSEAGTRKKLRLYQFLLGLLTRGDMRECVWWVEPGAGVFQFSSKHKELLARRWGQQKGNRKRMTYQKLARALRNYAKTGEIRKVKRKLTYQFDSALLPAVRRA
sequence,measurement,setting,value
GGAAGT,binding signal,FLI1,"2.88 fold enrichment (6-mer frequency, TF over GST control)"
same,binding signal,ELK1,"3.29 fold enrichment (6-mer frequency, TF over GST control)"
same,binding signal,GABPA,"2.57 fold enrichment (6-mer frequency, TF over GST control)"
same,binding signal,ERG,"3.6 fold enrichment (6-mer frequency, TF over GST control)"
same,binding signal,ELF1,"2.87 fold enrichment (6-mer frequency, TF over GST control)"
same,binding signal,EHF,"3.23 fold enrichment (6-mer frequency, TF over GST control)"
same,binding signal,SPI1,"4.86 fold enrichment (6-mer frequency, TF over GST control)"
same,binding signal,SPIB,"3.19 fold enrichment (6-mer frequency, TF over GST control)"
same,binding signal,ELK3,"3.36 fold enrichment (6-mer frequency, TF over GST control)"
same,binding signal,FEV,"3.88 fold enrichment (6-mer frequency, TF over GST control)"
same,binding signal,ETV5,"3.34 fold enrichment (6-mer frequency, TF over GST control)"
same,binding signal,SPIC,"3.41 fold enrichment (6-mer frequency, TF over GST control)"
same,binding signal,ELF4,"2.72 fold enrichment (6-mer frequency, TF over GST control)"
same,binding signal,ELK4,"2.27 fold enrichment (6-mer frequency, TF over GST control)"
same,binding signal,ETV2,"2.85 fold enrichment (6-mer frequency, TF over GST control)"
same,binding signal,ELF3,"3.25 fold enrichment (6-mer frequency, TF over GST control)"
same,binding signal,ETV1,"3.33 fold enrichment (6-mer frequency, TF over GST control)"
